According to the supplement of paper PMC11732987, “Enantioselective OTUD7B fragment discovery through chemoproteomics screening and high-throughput optimisation” (Communications Chemistry, 2025):

Key:
Assay in all cases: log2 ratio of Biotin-Ahx-Ub-VS probe labelling (fragment/DMSO); higher = less target engagement (more negative = stronger competition), active = hit call of the paper (q ≤ 0.05, log2 ratio ≤ -1)
Conditions in all cases: compound concentration: 200 uM; treatment time: 3 h
USP19 = molecular target: T1, USP19 (UniProt O94966)
T1 sequence (whole entry): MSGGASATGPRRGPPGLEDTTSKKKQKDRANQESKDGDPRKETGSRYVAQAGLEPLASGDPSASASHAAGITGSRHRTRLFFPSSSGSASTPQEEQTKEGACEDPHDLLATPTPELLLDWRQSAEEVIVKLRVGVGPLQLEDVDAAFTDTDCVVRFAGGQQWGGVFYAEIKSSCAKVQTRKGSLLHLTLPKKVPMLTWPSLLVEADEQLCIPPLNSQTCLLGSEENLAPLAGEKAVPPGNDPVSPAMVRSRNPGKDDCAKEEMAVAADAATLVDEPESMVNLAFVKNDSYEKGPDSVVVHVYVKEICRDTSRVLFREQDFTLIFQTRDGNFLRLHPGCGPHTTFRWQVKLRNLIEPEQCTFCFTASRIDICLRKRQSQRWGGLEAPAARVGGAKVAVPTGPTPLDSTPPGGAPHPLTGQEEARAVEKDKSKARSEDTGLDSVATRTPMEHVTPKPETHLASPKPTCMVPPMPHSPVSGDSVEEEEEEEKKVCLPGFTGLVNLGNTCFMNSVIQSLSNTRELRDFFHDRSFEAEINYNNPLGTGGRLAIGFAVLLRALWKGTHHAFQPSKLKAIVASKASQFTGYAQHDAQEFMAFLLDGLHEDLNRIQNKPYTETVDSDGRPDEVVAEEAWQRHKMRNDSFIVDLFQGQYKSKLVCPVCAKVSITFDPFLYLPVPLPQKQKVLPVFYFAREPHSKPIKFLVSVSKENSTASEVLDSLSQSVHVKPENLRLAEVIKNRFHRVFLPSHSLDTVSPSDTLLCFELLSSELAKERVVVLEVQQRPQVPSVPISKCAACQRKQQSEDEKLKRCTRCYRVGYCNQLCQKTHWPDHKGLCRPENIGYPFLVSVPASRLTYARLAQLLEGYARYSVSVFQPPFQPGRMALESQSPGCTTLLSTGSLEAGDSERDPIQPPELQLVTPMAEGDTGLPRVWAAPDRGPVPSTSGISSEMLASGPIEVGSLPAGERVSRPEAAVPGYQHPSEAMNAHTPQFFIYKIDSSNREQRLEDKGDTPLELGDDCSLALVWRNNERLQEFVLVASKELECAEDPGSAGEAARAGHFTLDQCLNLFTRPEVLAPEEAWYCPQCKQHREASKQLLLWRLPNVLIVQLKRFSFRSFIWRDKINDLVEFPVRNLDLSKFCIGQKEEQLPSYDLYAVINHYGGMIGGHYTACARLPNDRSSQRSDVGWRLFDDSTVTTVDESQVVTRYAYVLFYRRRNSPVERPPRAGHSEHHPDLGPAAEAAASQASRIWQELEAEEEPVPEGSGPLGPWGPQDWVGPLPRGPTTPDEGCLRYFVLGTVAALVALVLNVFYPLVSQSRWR
Summary of the method: (§1)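 Triplicate samples of HEK293T lysate, 495 µg each, received fragment at 200 µM or vehicle for 3 h, followed by Biotin-Ahx-Ub-VS (0.5 µM final) for 1 h. After NeutrAvidin enrichment of labelled DUBs and LysC/trypsin digestion, peptides were run by diaPASEF LC-MS/MS. The values are average log2 fragment/vehicle ratios from global-median-normalised Spectronaut label-free quantities, tested by unpaired t-test on proteins having ≥2 unique peptides.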

USP24 = USP24 (UniProt Q9UPU5)
Summary of the method: as §1

USP25 = molecular target: T2, USP25 (UniProt Q9UHP3)
T2 sequence (whole entry): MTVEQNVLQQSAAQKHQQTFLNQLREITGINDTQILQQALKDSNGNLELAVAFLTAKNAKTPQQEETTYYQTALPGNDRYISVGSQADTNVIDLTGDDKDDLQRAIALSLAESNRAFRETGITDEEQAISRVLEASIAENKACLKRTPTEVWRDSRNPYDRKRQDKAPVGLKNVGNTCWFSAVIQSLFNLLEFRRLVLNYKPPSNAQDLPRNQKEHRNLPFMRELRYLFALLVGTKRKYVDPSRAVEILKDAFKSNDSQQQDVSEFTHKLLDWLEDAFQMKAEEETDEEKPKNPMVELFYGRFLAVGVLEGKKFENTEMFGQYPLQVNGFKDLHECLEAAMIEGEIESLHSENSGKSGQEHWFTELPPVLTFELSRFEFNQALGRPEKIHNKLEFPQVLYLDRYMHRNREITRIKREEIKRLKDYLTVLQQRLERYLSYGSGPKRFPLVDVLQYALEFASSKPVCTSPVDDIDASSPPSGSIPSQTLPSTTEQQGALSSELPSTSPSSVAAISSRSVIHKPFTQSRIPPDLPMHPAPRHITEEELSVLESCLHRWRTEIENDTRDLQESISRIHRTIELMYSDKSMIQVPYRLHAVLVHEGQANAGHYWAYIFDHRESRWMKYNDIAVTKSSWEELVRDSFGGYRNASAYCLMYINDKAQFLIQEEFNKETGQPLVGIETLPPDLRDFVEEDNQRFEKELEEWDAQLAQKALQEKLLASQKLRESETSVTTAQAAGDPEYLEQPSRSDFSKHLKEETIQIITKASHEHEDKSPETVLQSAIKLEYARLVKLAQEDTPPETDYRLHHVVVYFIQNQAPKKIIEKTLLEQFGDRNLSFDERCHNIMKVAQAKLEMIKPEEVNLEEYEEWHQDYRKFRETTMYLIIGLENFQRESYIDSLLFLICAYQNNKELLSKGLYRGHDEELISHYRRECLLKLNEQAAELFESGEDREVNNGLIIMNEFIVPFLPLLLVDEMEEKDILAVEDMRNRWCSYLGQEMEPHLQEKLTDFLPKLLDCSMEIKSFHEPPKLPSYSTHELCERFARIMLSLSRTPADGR
Summary of the method: as §1

USP28 = molecular target: T3, USP28 (UniProt Q96RU2)
T3 sequence (whole entry): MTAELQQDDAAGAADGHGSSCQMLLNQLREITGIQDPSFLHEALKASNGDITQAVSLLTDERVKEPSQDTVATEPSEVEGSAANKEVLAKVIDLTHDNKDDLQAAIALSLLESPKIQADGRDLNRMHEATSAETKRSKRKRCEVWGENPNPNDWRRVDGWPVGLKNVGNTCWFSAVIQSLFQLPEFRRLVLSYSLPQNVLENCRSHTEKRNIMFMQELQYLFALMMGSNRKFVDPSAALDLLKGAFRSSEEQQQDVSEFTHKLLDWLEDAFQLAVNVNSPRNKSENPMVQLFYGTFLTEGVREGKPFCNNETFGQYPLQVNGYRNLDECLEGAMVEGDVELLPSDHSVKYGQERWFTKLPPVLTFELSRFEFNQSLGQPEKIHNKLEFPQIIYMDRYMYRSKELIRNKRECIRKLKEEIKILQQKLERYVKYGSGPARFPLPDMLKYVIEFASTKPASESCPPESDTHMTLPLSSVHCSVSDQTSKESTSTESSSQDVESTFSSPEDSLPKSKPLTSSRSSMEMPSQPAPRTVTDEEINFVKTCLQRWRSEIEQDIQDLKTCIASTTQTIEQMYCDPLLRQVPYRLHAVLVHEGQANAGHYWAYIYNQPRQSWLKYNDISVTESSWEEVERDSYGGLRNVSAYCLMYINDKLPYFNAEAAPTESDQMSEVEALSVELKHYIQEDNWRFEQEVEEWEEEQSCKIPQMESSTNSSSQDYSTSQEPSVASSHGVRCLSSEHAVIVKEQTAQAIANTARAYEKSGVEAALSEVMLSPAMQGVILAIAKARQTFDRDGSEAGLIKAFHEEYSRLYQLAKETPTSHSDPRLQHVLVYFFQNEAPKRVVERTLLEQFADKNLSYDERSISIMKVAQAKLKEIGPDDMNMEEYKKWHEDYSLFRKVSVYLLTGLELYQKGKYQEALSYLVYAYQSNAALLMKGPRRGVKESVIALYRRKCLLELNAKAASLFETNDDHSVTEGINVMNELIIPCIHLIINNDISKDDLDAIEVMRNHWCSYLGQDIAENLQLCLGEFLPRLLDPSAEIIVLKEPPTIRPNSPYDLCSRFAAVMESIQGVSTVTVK
Summary of the method: as §1

Measured: log2 ratio of Biotin-Ahx-Ub-VS probe labelling

USP24, sequence (Q9UPU5 whole entry): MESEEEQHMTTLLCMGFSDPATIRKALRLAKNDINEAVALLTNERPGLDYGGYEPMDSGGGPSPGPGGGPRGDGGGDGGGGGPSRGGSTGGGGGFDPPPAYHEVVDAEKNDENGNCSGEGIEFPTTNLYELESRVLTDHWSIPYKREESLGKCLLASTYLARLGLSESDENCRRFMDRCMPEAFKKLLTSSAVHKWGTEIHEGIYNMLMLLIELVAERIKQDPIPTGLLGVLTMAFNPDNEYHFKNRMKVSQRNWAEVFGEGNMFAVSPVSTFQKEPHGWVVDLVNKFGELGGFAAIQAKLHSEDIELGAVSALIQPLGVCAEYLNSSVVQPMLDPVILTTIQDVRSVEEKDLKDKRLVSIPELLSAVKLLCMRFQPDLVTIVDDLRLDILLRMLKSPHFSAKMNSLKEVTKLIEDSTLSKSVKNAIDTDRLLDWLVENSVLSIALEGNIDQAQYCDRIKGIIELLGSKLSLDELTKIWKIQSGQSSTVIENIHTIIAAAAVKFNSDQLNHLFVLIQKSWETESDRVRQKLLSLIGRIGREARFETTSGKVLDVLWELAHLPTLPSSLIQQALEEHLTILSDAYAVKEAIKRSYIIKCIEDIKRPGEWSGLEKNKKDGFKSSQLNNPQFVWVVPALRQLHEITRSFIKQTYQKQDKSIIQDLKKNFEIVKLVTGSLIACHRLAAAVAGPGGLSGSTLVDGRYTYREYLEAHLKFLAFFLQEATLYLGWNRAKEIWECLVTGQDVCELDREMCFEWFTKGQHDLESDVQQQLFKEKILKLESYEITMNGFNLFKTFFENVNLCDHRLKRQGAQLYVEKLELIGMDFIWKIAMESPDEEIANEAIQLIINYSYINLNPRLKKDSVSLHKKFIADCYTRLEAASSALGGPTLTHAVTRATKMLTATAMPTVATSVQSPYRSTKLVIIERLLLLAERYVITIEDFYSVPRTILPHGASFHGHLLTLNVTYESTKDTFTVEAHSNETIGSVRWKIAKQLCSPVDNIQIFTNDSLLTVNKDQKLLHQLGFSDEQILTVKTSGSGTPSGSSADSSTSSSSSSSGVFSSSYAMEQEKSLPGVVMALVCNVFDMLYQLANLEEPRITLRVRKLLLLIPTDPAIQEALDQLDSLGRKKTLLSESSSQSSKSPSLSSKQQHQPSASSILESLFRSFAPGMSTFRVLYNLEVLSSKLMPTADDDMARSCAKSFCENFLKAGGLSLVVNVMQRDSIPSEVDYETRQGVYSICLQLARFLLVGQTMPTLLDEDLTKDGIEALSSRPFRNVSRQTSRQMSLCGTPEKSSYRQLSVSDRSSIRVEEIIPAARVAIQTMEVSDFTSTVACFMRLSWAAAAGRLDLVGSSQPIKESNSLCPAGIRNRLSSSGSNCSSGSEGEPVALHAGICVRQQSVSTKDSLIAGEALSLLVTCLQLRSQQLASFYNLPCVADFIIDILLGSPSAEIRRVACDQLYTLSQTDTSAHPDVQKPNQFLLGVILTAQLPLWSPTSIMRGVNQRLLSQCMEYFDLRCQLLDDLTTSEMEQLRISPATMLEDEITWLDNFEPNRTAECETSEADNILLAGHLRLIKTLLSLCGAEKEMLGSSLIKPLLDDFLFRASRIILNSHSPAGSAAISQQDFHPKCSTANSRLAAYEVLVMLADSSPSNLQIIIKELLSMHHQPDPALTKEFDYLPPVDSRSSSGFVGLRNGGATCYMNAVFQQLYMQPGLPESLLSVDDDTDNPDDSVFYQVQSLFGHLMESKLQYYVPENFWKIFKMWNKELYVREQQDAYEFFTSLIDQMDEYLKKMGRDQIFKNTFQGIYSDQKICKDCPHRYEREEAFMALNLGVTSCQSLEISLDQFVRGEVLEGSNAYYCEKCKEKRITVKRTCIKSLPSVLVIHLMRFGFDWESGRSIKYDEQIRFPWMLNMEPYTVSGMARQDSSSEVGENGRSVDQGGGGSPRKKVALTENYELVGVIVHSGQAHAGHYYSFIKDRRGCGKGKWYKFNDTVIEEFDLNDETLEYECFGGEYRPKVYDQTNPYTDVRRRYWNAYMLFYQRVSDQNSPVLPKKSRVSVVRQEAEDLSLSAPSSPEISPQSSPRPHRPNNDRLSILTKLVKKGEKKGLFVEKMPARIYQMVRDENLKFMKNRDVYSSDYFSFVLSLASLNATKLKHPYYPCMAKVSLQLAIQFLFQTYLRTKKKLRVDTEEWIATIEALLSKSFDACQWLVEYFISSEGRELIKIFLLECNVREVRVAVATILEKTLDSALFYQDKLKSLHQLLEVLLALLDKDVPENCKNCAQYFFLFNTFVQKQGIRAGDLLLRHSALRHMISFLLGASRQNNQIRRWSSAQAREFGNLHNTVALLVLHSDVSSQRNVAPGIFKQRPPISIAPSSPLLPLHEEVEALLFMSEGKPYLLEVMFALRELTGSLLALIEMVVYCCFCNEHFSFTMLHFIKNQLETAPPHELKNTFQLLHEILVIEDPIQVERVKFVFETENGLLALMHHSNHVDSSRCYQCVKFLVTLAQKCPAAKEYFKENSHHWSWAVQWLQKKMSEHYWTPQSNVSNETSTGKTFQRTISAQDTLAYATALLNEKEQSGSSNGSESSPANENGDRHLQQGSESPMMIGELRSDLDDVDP

CC1CCc2onc(CNC(=O)CCl)c2C1 (centres undefined)
inactive: USP19 0.0516 | USP24 0.0469 | USP25 0.00198 | USP28 -0.19
